According to the supplement of paper PMC10723795:
± gives the standard deviation of the averaged measurements.

Test system: RPE1
Experiment: nucleolar normality score relative to DMSO (fraction of DMSO control); RPE1 is a non-cancer human cell line; higher = more normal nucleoli (less nucleolar stress)
Description: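 Selected screen hits were validated in hTERT lines (BJ5TA, CHON-002, RPE1) and cancer lines (DLD1, HCT116). Cells were immunostained for nucleolin and UBF and the nucleolar normality score was measured per field of view, with 4 fields per drug. Scores are normalized to each cell line's own DMSO control. Dose and time are not stated for this panel.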

| SMILES | nucleolar normality score |
| --- | --- |
| CC[C@@]1(O)C(=O)OCc2c1cc1n(c2=O)Cc2cc3ccccc3nc2-1 [Camptothecin] | 0.413 ± 0.024 |
